In all, about 420,000 compounds went through this assay and about 50,000 (12%) were called active. Another 26% or so got no clear call; they are omitted. The list comes from a sample in which actives are over-represented; it also holds similar structures and randomly drawn compounds. Entries that show only a call come without a potency. Values without a mark were called inactive. Calls come from the whole dose curve; as a rule, active = well fitted inhibition curve with a large enough effect; inconclusive = small, poorly fitted or top-dose-only effect; inactive = flat fitted curve, though single readings scatter.
Potency is the fitted concentration of half-maximal effect.

This assay is described as follows: qHTS for Inhibitors of human tyrosyl-DNA phosphodiesterase 1 (TDP1): qHTS in cells in presence of CPT. Note: nearly all actives have a fitted effect of over 55% in size. The following applies: chicken DT40 Tdp1-/-;hTDP1 cells + 20 nM CPT, ATP luminescence, 48 h; series mostly up to 46.2 µM. A digest of the protocol:
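Chicken DT40 Tdp1-/- cells complemented with human TDP1, 400 cells/well, exposed to compounds plus 20 nM camptothecin for at least 48 h at 37 C; viability read as ATP content by CellTiter-Glo luminescence.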
A general note: Quantitative high-throughput screening tests each substance at several concentrations.
For `O=C(O)c1c(NC(=O)N2CCCC2)sc2c1CCCC2`, the Potency result is “inactive”.

Take `CCOc1ccc(NC(=O)CN(C)C(=O)Cn2c(=O)cnc3ccccc32)cc1OCC`: the Potency result is “inactive”.

In the case of `COc1ccc(C(=O)COC(=O)CCCC(=O)Nc2cc(C(F)(F)F)ccc2Cl)cc1`, the Potency result was “inactive”.

In the case of `CCN(C(=O)COC(=O)CCC(=O)c1cccs1)C1CCCCC1`, the Potency entry is “inactive”.

As to `COC(=O)c1sc(NC(=O)c2ccc(OC)cc2OC)nc1C`, the Potency result is “inactive”.

For `CCC(=O)N(CCc1ccccc1)Cc1cc2cc(C)ccc2[nH]c1=O`, the Potency entry was “inactive”.

`Cc1nc2cc(NC(=O)[C@@H]3C[C@@H](Sc4ccccn4)CN3Cc3ccccc3C)ccc2s1`: the Potency result is “inactive”.

`CN(C)C(CNC(=O)c1cccc(S(=O)(=O)Nc2ccc(Br)cc2)c1)c1ccco1` (centres undefined): the Potency result is “inactive”.

As to `FC(F)(F)c1cccc(Cc2noc(CN3CCC(N4CCCCC4)CC3)n2)c1`, the Potency entry is “inactive”.

Consider `CCOC(=O)C1=C(c2ccccc2)NC(=O)NC1c1cc(OC)c(OC)cc1OC` (centres undefined), for which the Potency entry was “inactive”.

On to `O=C(NCCCN1CCOCC1)c1cn(-c2ccccc2)nc1-c1ccc(F)cc1`, for which the Potency result was “inactive”.

As to `O=C(COc1cccc2c1CCNC2=O)NC1CCCCC1`, the Potency entry is “inactive”.

For the compound `CC(C)NC(=O)NC(=O)CSc1nnc(-c2ccccc2F)n1N`, the Potency entry was “inactive”.

Take `CCC(=O)Nc1nnc(S(=O)(=O)N(CC(C)C)c2ccccc2)s1`: the Potency result is “inactive”.

With `Cn1c(=O)c2c(nc(Oc3ccc(C#N)cc3)n2Cc2ccc(Cl)cc2Cl)n(C)c1=O`, the Potency entry is “inactive”.

Consider `CCN(CC(=O)Nc1ccc(S(=O)(=O)N2CCCC2)cc1)CC(=O)Nc1cccc(OC)c1`, for which the Potency result is “inactive”.

With `CCOc1c2ccc(C(=O)NCc3ccc4c(c3)OCO4)cc2nn1C`, the Potency entry is “inactive”.

`COc1ccc(/C(N)=N/OC(=O)CCCc2ccccc2)cc1`: the Potency result was “inactive”.

For `COc1ccc(CCNc2ncnc3sc(C(=O)N4CCCC4)c(C)c23)cc1OC`, the activity change, negative = growth inhibition is 3.59% [at 9.04 µM].

Regarding `O=C(CNC(=O)c1ccccc1F)OCC(=O)c1c[nH]c2ccccc12`, the Potency result is “inactive”.

On to `c1ccc(-c2cn3c(n2)CCc2ccc4cccnc4c2-3)cc1`, for which the Potency is 13 µM (active).

Regarding `COc1cccc(C(=O)Nc2ccc3nc4n(c(=O)c3c2)CCCCC4)c1`, the Potency is 20.6 µM (active).

`CN(Cc1cccs1)C(=O)Cc1c[nH]c2ccccc12`: the Potency result was “inactive”.

`Cc1ccsc1C(=O)OCC(=O)Nc1cccc(F)c1`: the Potency result was “inactive”.

Regarding `CC(O)c1nc2ccccc2n1Cc1ccc([N+](=O)[O-])cc1` (centres undefined), the Potency result is “inactive”.

Regarding `O=C(NCCSc1ncc(-c2ccccc2)[nH]1)c1ccco1`, the Potency result was “inactive”.

Regarding `Cc1ccc2c(=O)c(C(=O)c3cccc(Cl)c3)cn(CC(=O)NCc3ccccc3)c2n1`, the Potency result was “inactive”.

Regarding `O=C(CN1CCOc2ccccc21)N1CCC(Cc2ccccc2)CC1`, the Potency is 13 µM (active).

As to `Cc1ccc(OCc2n[nH]c(=S)n2-c2ccccc2)cc1`, the Potency result was “inactive”.

For the compound `CC1(C(=O)NS(=O)(=O)c2cccc(F)c2)CCN1C(=O)Cc1ccc(Cl)cc1Cl` (centres undefined), the Potency entry is “inactive”.

Turning to `CCc1cc2c(=O)n(-c3ccccc3)c(SCC(=O)O)nc2s1`, the Potency result is “inactive”.

Take `Nc1cc(=O)c2[nH]cnc2[nH]1`: the Potency result is “inactive”.

As for `Brc1ccc(-c2noc(-c3ccccc3)n2)o1`, the Potency entry was “inactive”.

Consider `COc1cc(OC)cc(C(=O)NNC(=O)Cc2cccs2)c1`, for which the Potency result is “inactive”.

In the case of `O=C(O)CN1c2cccc3cccc(c23)S1(=O)=O`, the Potency entry was “inactive”.

For the compound `O=C(CN1CCCCCC1)Nc1ccc(Cl)cc1F`, the Potency entry is “inactive”.

As for `CC1CCCN(Cc2nc3c(c(=O)n(C)c(=O)n3C)n2CC(=O)c2ccccc2)C1` (centres undefined), the Potency is 23.1 µM (active).

Regarding `C/C(=N\NC(=O)c1ccoc1C)c1ccccc1O`, the Potency was 10.3 µM (active).

Consider `COc1cc(NC(=O)CSC(=S)N2CCCC2)c(OC)cc1Cl`, for which the Potency is 29.1 µM (active).

Take `CCN1CCN(Cc2c(O)ccc3c(=O)c(-c4ccc(OC)c(OC)c4)c(C(F)(F)F)oc23)CC1`: the Potency entry is “inactive”.

`Oc1ccc(/C=N/N(Cc2ccccc2)c2ccccc2)cc1`: the Potency entry is “inactive”.

As for `Cc1nonc1NC(=O)c1oc2ccccc2c1C`, the Potency entry was “inactive”.

For `Cc1ccc(NC(=O)C2CCCN2C(=O)OCc2ccccc2)cc1C` (centres undefined), the Potency result was “inactive”.

As to `Cc1cccc(C)c1NC(=O)CN(C)C(=O)CCC(=O)c1ccccc1`, the Potency result was “inactive”.

As to `Cc1ccc(S(=O)(=O)c2c[nH]c3ccc(Cl)cc3c2=O)cc1`, the Potency result is “inactive”.

As for `COc1ccc(NC(=O)CNC(=O)Cn2ccc3ccccc3c2=O)c(OC)c1`, the Potency result was “inactive”.

As to `CCOC(=O)C1(C)NC(c2ccco2)C2C(=O)N(c3ccccc3)C(=O)C21` (centres undefined), the Potency entry was “inactive”.

Take `COc1ccc(/C=C(\NC(=O)c2ccccc2)C(=O)NCCN2CCOCC2)cc1OC`: the Potency result was “inactive”.

Take `CCCC(O)(c1ccc(OC)cc1)C(CN(C)C)c1ccccc1` (centres undefined): the Potency result was “inactive”.

`O=C(COc1ccc2c(C(F)(F)F)cc(=O)oc2c1)Nc1ccc2c(c1)OCCO2`: the Potency entry was “inactive”.

Take `O=C(NC1CCCC1)C1CC(=O)N(c2ccc(F)cc2)C1` (centres undefined): the Potency result is “inactive”.

On to `CC(Nc1nc(N2CCCC2)nc2ccccc12)c1ccccc1` (centres undefined), for which the Potency was 23.1 µM (active).

Take `Nc1cc(=O)n(Cc2ccccc2)c(=O)n1Cc1ccccc1`: the Potency result is “inactive”.

As to `CN(C)CCN(C(=O)CN1C(=O)c2ccccc2C1=O)c1nc2cc3c(cc2s1)OCCO3`, the Potency entry was “inactive”.

For the compound `COc1cccc(NC(=O)C(Sc2nc3ccccc3c(=O)n2CC(C)C)c2ccccc2)c1` (centres undefined), the Potency entry was “inactive”.

As to `CC1COc2ccccc2N1C(=O)c1ccc(F)cc1` (centres undefined), the Potency result is “inactive”.

For `CCOc1ccc(N(C(=O)c2snc(C(N)=O)c2N)C(C(=O)NCC2CCCO2)c2c[nH]c3ccccc23)cc1` (centres undefined), the Potency result was “inactive”.

Turning to `COc1cc(OC)cc(C(=O)Nc2ccc(-c3nc4ccccc4o3)c(O)c2)c1`, the Potency was 18.4 µM (active).

As to `Cc1ccc(NC(=O)COc2ccc(/C=C3/NC(=O)NC3=O)cc2)cc1`, the Potency entry is “inactive”.

Consider `COc1ccc2oc(N)nc2c1`, for which the Potency entry was “inactive”.

Regarding `CC1(C)C/C(=N/Nc2ccc([N+](=O)[O-])cc2[N+](=O)[O-])C(C)(C)O1`, the Potency entry was “inactive”.

Consider `O=C(CCc1ccccc1)NCc1cccnc1`, for which the Potency result was “inactive”.

As for `Cc1c(C(=O)NCCCc2ccccc2)cccc1[N+](=O)[O-]`, the Potency result was “inactive”.

As for `CC(C)c1ccc(OCC(O)CN2CCN(c3ccccn3)CC2)cc1` (centres undefined), the Potency was 25.9 µM (active).

Regarding `O=C(OC12CC3CC(CC(C3)C1)C2)c1ccc(NCc2cc(O)ccc2O)cc1`, the Potency was 2.06 µM (active).

Consider `CC(=O)N[C@H]1[C@H]([C@H](O)[C@H](O)CO)OC(C(=O)O)=C[C@@H]1O`, for which the Potency result was “inactive”.

Consider `O=C(O)c1ccccc1/C=N/Nc1ccc(S(=O)(=O)Nc2ccc(Cl)cc2)cc1[N+](=O)[O-]`, for which the Potency result was “inactive”.

Consider `Cc1cccc(C(=O)NCc2nnc(SC(C)C(=O)Nc3nnc(C)s3)n2C)c1` (centres undefined), for which the Potency entry was “inactive”.

In the case of `Cc1nc(Nc2ccccc2C)c2cnn(C)c2n1`, the Potency result was “inactive”.

Regarding `O=C(Nc1ccc(Cl)cc1)c1cnn2c1NC(=C1CC1)C=C2C(F)F`, the Potency entry was “inactive”.

`O=C(O)CCCCC(=O)O`: the Potency result is “inactive”.

Regarding `CC(=O)Nc1ccc(C(=O)CSc2nnc(Cc3ccccc3)o2)cc1`, the Potency result was “inactive”.

In the case of `CN(C)C(=O)c1ccc(NC(=O)COC(=O)c2cc3c(s2)CCCCC3)cc1`, the Potency entry was “inactive”.

On to `COc1ccccc1-n1cn[nH]c1=S`, for which the Potency is 29.1 µM (active).

Turning to `O=C1CCCC(O)=C1N=Nc1ccc2ncsc2c1`, the Potency entry was “inactive”.

Take `COC(=O)C1=C(C)N(Cc2ccccc2)C(=NCCCOC(C)C)N[C@H]1c1ccccc1`: the Potency is 6.51 µM (active).

In the case of `CC1(C(=O)OCC(=O)Nc2ncc(Cl)cc2Cl)CC1(Cl)Cl` (centres undefined), the Potency result was “inactive”.

For `C=CC[n+]1c(-c2ccc(C)cc2)csc1NNC(=O)Nc1ccccc1`, the Potency is 10.3 µM (active).

On to `COC(=O)c1ccc(C(=O)NC2CC(C)(C)Cc3c2cnn3-c2ccc(F)cc2)nc1` (centres undefined), for which the Potency is 1.84 µM (active).

For the compound `C=CCC(C(=O)c1ccccc1)[N+](C)(C)CC=C` (centres undefined), the Potency result is “inactive”.

Regarding `COC(=O)[C@@H]1CC(O)CN1C(=O)C12CC3CC(CC(C3)C1)C2` (some centres undefined), the Potency entry is “inactive”.

Take `Cc1cc(C)c(OCC(=O)N(Cc2cccs2)C2CCS(=O)(=O)C2)c(C)c1` (centres undefined): the Potency entry was “inactive”.

Turning to `O=C(COC(=O)c1ccc([N+](=O)[O-])o1)NC12CC3CC(CC(C3)C1)C2`, the Potency entry was “inactive”.

`COc1cccc(NC(=O)CN(C)C(=O)Cc2ccc(Cl)cc2Cl)c1`: the Potency entry was “inactive”.

As to `COc1ccc2c(c1)c(=Cc1ccc(N(C)C)cc1)c1cc(-c3ccccc3)[n+](C)n12`, the Potency is 0.92 µM (active).

As to `CC(=NCc1ccco1)C1=C(O)c2ccccc2C1=O`, the Potency result was “inactive”.

In the case of `COc1ccc(CCNC(=O)COC(=O)c2cc(=O)c3ccccc3o2)cc1`, the Potency result was “inactive”.

Regarding `O=C1C2C3C=CC(C3)C2C(=O)N1c1ccc(S(=O)(=O)Nc2nccs2)cc1` (centres undefined), the Potency result is “inactive”.

Regarding `Cc1ccc(-c2cc(C(=O)NN)n[nH]2)o1`, the Potency result is “inactive”.

As to `Nc1ccc(/C=C/c2ccnc3ccccc23)c([N+](=O)[O-])c1`, the Potency is 11.2 µM (active).

Regarding `Cc1cc(OC(C)C(=O)NC2CC(C)(C)NC(C)(C)C2)c2c(C)cc(=O)oc2c1` (centres undefined), the Potency entry is “inactive”.

In the case of `CCCc1cc(C(=O)Nc2ccc(C(=O)OC)cc2)cs1`, the Potency entry is “inactive”.

On to `Cc1nc2ccc(C(=O)O)cc2[nH]1`, for which the Potency entry is “inactive”.

Turning to `CC(=O)Nc1ccc(S(=O)(=O)Oc2ccc(Br)cc2C(=S)N2CCOCC2)cc1`, the Potency result was “inactive”.

Turning to `CC1(C)Cc2c(sc3nc4n(c(=N)c23)CCCCC4)CO1`, the Potency result was “inactive”.

On to `CCOC(=O)c1ccccc1NC(=O)c1c(N)n(C)c(=O)[nH]c1=O`, for which the Potency result is “inactive”.

Regarding `COc1ccc(N2CCN(C(C)=C3C(=O)c4ccccc4C3=O)CC2)cc1`, the Potency entry is “inactive”.

Take `C=CC(C1=CC(=O)C=CC1=O)c1ccc(O)cc1` (centres undefined): the Potency was 1.64 µM (active).

In the case of `O=C(O)CCCC(=O)N1N=C(c2ccco2)CC1c1ccco1` (centres undefined), the Potency entry was “inactive”.

`Cc1ccc(S(=O)(=O)N(Cc2ccccc2)c2ccccn2)cc1[N+](=O)[O-]`: the Potency entry was “inactive”.

Regarding `Cc1cc(C(=O)Nc2c(C)nn(Cc3ccccc3)c2C)on1`, the Potency entry is “inactive”.

Regarding `COC(=O)C1=C(C(=O)c2ccc(C)cc2)C(c2ccccc2)n2nnnc2N1` (centres undefined), the Potency result was “inactive”.

Take `CCc1ccc(CN2C(=O)c3ccccc3C2C(=O)NCC2CCCO2)cc1` (centres undefined): the Potency result is “inactive”.

As to `O=C(Nc1cc(-c2nc3ccccc3o2)ccc1Cl)c1cc([N+](=O)[O-])ccc1N1CCOCC1`, the Potency entry was “inactive”.

Turning to `O=C(NCc1nnc(SCC(=O)N2CCCCCC2)o1)c1ccc(F)cc1`, the Potency result was “inactive”.

`CCOc1ccc(CC(=O)NC2CCN(Cc3ccccc3)CC2)cc1`: the Potency entry was “inactive”.

For the compound `c1ccc2cc(C3=NCCN3)ccc2c1`, the Potency result is “inactive”.

Consider `CCOc1ccc2nc(C(=O)N3CCCC(C)C3)sc2c1` (centres undefined), for which the Potency result was “inactive”.

For the compound `CC(C)(C)OC(=O)C1=C(CO)CS[C@@H]2[C@H](NC(=O)Cc3ccccc3)C(=O)N12`, the Potency entry is “inactive”.

These data come from PubChem BioAssay AID686979 (National Center for Advancing Translational Sciences (NCATS), 2013).
